Assay outcomes (PubChem)
Shown are actives, neighbours in structure and some others; about 2.4% of the full set was active somewhere.
D2 antagonist: D2 dopamine receptor (human) antagonism. P14416. 340,000 compounds, 2% hits. inhibition, % at 10 µM. HEK293 TREx D2 cells, calcium flux, dopamine EC80. AID 485344; in the data active = inhibition above about 30%; inactive = below that, where a call was filed; also: 0% is about no effect
Target sequence (P14416 whole entry, looked up): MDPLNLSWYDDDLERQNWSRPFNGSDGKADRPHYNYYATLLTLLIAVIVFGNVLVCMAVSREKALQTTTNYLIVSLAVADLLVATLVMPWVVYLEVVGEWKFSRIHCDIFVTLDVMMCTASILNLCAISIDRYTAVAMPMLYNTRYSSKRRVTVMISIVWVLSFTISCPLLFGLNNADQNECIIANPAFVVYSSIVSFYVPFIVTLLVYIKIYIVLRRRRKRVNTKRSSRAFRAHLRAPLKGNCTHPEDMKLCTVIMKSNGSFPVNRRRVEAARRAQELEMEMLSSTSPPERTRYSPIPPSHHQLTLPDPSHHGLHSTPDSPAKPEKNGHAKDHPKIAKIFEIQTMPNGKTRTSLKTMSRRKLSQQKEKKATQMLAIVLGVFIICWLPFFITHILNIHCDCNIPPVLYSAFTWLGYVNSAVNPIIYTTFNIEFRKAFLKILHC
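Calcium mobilization kinetics were recorded at 1 s intervals in tetracycline-induced HEK293 T-REx D2 cells, first for 180 s after compound addition and then 180 s after EC80 dopamine.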
D2 PAM-1: positive allosteric modulators of human D2 dopamine receptor | P14416 | DiscoveRx D2 beta-arrestin cells, luminescence, 90 min; 100% = 57 uM dopamine signal | potentiation, % (no concentration beside the values) | 360,000 compounds, 0.23% hits | AID 624464; in the data active = potentiation above about 50%; inconclusive = mostly about 30% to 49%
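PathHunter D2 cells, attached overnight at 37 deg C, received compound in DMSO plus dopamine at EC20 (50 nM final) for 90 min at 37 deg C. Beta-arrestin recruitment was read as luminescence after 1 h with detection reagent at ambient temperature.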
D2 PAM-2: D2 dopamine receptor (human) potentiation; HEK293 T-REx D2, calcium flux, EC20 dopamine potentiation; potentiation, % at 10 µM; P14416; 340,000 compounds, 0.34% hits; AID 485347;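 active = potentiation over 3 SD above the plate norm, cut at about 30% in these data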; also: 0% is about no effect
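Potentiation of an EC20 dopamine calcium response measured kinetically over 180 s, after a preceding 180 s compound-only read flagging agonists. Cells: inducible Hek293 Trex D2 line, 4000/well, cultured overnight at 30 C before dye loading.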
D2 ag-1: human D2 receptor agonism in beta-arrestin assay | activation, % (concentration not given with the values) | 360,000 compounds, 0.084% hits | AID 624465 | P14416 | DiscoveRx PathHunter D2 beta-arrestin, luminescence, 90 min; 100% = 57 uM dopamine signal; in the data active = activation above about 40%; inconclusive = between about 15% and that limit
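Agonist mode: compounds alone added to overnight-plated D2 PathHunter cells for 90 min at 37 C, with 57 uM final dopamine (EC100) defining full response. Beta-arrestin recruitment detected by chemiluminescent reagent, read after 1 h at ambient temperature.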
D2 ag-2: agonists of human D2 dopamine receptor | P14416 | HEK293 T-REx D2 cells, calcium flux agonist mode | activation, % at 2 µM | 340,000 compounds, 0.53% hits | AID 485358;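 active = activation over 3 SD above normal in the single-dose calcium agonist read, cut at about 30% in these data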; also: 0% is about no effect
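HEK293 Trex D2 cells, tetracycline-induced, o/n 30 C 5% CO2; no-wash Ca dye, RT 30–90 min; 10-cycle baseline, 23 nl cpd added, kinetic Ca read 180 s; agonist hits = positive Ca response.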
Active calls of the source: *; ? = inconclusive; . = no result given; ! = not confirmed by another sample.

SMILES	D2 antagonist	D2 PAM-1	D2 PAM-2	D2 ag-1	D2 ag-2
O=C(NCC1CCCO1)c1ccc(COc2ccccc2Br)cc1 (stereo unspecified)	15.7	-9.6	-14.0	-3.7	-1.7
COc1ccc(CNC(=O)Nc2cc(C)ccc2C)cc1	5.3	-8.4	-7.8	-4.7	1.4
COc1ccc(-c2cn3c(n2)sc2cc(C(=O)Nc4ccc(F)cc4Cl)ccc23)cc1	.	.	.	.	-0.3
C=C1CC(C)OC(c2ccccc2OCC(O)CN2CCCCC2)C1 (stereo unspecified)	65.1*	5.2	-7.6	-1.3	0.3
O=C(c1cc2ccccc2[nH]1)N(Cc1cccnc1)CC1CCCN(C2CCCCC2)C1 (stereo unspecified)	38.8*	-26.4	-12.4	0.1	0.5
O=c1cc(CN2CCN(Cc3ccccc3)CC2)c2cc(Cl)ccc2o1	3.7	-47.1	-7.4	-7.6	-0.7
Cc1cc(NC(=S)NC(=O)c2ccccc2)ccc1-c1cc2ccccc2oc1=O	63.5*	-0.9	-9.0	0.6	-0.6
CC1(C)CC(=O)C(C=NCCc2ccc(S(N)(=O)=O)cc2)=C(O)C1	.	-4.2	.	-1.7	.
CCCCn1c(SCC(=O)c2ccc(OCC)cc2)nc2cc(S(N)(=O)=O)ccc21	44.7*	-4.2	14.3	-1.2	0.1
CN1CCC(=C2c3ccccc3CCc3sccc32)CC1	86.2*	-35.7	-26.1	-7.5	1.2
Cc1nc2sc(C(=O)OCC(=O)N3c4ccccc4CC3C)c(C)c2c(=O)[nH]1 (stereo unspecified)	52.3*	-0.7	-6.6	-0.6	5.4
COc1ccc(S(=O)(=O)N2CCCCC2)cc1NC(=O)Cc1cccs1	37.9*	10.1	-11.1	-1.1	-0.3
COc1ccc(OC)c(-c2nc(C(=O)NC3CCN(Cc4ccccc4)CC3)cc3c2[nH]c2ccccc23)c1	80.8*	-96.6	-24.5	-3.9	0.4
CCc1ccc(CNC(=O)c2cc(=O)[nH]c3ccc(S(=O)(=O)N4CCCCC4)cc23)cc1	.	.	-8.7	.	0.0
COc1cccc(OCC(O)CN2CCOCC2)c1 (stereo unspecified)	1.3	-20.6	10.9	1.6	-0.5
COC(=O)c1ccccc1NC(=O)c1cnn2c(C(F)F)cc(C3CC3)nc12	-26.7	15.2	32.7*	-0.7	-1.6
Cc1cccc(C)c1OCC(O)Cn1c2ccccc2c2ccccc21 (stereo unspecified)	-19.9	6.0	-5.3	-0.6	-0.8
Cc1ccc2[nH]c3c(N4CCN(Cc5ccccc5)CC4)ncnc3c2c1	38.6*	-19.6	-18.1	5.0	1.2
CC1CC(C)CN(C(=O)C(NS(=O)(=O)c2ccc3c(c2)oc(=O)n3C)C(C)C)C1 (stereo unspecified)	-13.2	-7.5	3.0	-2.7	0.6
CCCCOc1ccc(NC2=NC3(CCCCC3)N=C(N)N2)cc1	35.5*	-2.0	18.0	-0.5	0.6
O=C(NCCC(=O)N(Cc1ccco1)Cc1cccs1)c1ccc(Br)cc1	41.3*	-4.6	-18.0	-3.1	-2.8
COc1ccccc1N1CCN(S(=O)(=O)c2c(C)[nH]c(C)c2C(=O)N2CCCC2)CC1	30.7*	-10.0	27.4	-2.0	0.2
Cc1ccc(NC(=O)C(C)N2CCCC2)cc1Cl (stereo unspecified)	33.1*	-6.5	-19.0	0.8	0.2
C/C(=N\NC(=S)Nc1cccc(C)c1)c1ccccc1	-6.4	-40.4	11.8	-7.8	-0.7
CCOc1ccc(NC(=O)Cn2nnc(C(=O)OC)c2C(=O)OC)cc1	.	.	3.8	.	0.6
SMILES	D2 antagonist	D2 PAM-1	D2 PAM-2	D2 ag-1	D2 ag-2
COc1cccc(N2CCN(c3ncnc4c3[nH]c3ccc(F)cc34)CC2C)c1 (stereo unspecified)	-1.4	51.9*	-2.3	10.0	3.1
COc1cc(C(=O)OCCn2c(=O)c3c(ncn3CCN(C)C)n(C)c2=O)cc(OC)c1OC	33.8*	-10.9	5.2	-2.4	-2.1
CCOC(=O)N1CCc2c(sc3c2c(=O)n(Cc2ccccc2)c(=O)n3CC(=O)Nc2ccc(C)c(C)c2)C1	.	.	-5.3	.	0.8
Cc1ccccc1NC(=O)C1CCN(S(=O)(=O)c2cccc3nonc23)CC1	4.6	0.3	44.0*!	-3.5	-2.3
O=C(O)CCC(=O)CCC(=O)c1ccccc1	34.6*	-3.1	-8.1	0.5	0.4
CCNS(=O)(=O)c1ccc(Br)c(C(=O)OC(C)C(=O)NCC2CCCCC2)c1 (stereo unspecified)	12.6	-4.8	-2.5	-3.2	-0.1
COc1ccc(-c2cc(C(F)(F)F)n3nc(C(=O)N4CCN5CCCC5C4)cc3n2)cc1OC (stereo unspecified)	7.5	-7.2	-4.7	-4.4	0.1
COc1ccccc1C(=O)NNC(=S)NC(=O)c1ccco1	0.0	-41.2	5.4	-11.1	1.8
c1csc(-c2nnc(NC3CCCCC3)c3ccccc23)c1	43.2*	-29.6	-30.8	-0.5	1.3
CCOC(=O)C1(CCOc2ccccc2)CCN(S(=O)(=O)N(C)C)CC1	42.9*	8.6	5.0	7.6	0.7
Cc1ccccc1C(=O)NNC(=S)NC(=O)c1ccccc1	17.5	-24.0	-9.2	1.3	51.2*
COc1ccc(NS(=O)(=O)c2cc3c(cc2C)NC(=O)CO3)c(OC)c1	-11.0	12.6	-8.1	2.6	38.0*!
O=C(CN1CCN(Cc2ccccc2)CC1)Nc1cccc(C(F)(F)F)c1	39.2*	-13.8	-23.9	-1.6	0.1
O=C1c2cccc3cccc(c23)C(=O)N1c1ccc(O)cc1	3.5	-1.2	-2.1	3.1	0.4
CS(=O)(=O)Nc1ccc(-c2nc3ccccc3s2)cc1	.	.	0.0	.	.
COc1cc2c(cc1NC(=O)CN1CCN(S(=O)(=O)c3ccc(C)cc3)CC1)oc1ccccc12	41.8*	1.3	-0.9	-0.9	0.4
COc1ccc(-n2nc([N+](=O)[O-])c(=NCCc3cccc(C)c3)n2O)cc1	6.2	65.2*	-5.2	7.9	-0.5
Cc1ccc(NC(=O)CNC2CCCCC2)cc1Cl	30.3*	-6.1	10.4	-8.4	0.2
CN1CCc2c(n(CC(O)CNCc3ccccc3)c3ccccc23)C1=O (stereo unspecified)	66.3*	-10.8	-19.9	0.2	-0.9
CC(C)C(NS(=O)(=O)c1ccc2c(c1)oc(=O)n2C)C(=O)N1CCN(c2cccc(Cl)c2)CC1 (stereo unspecified)	.	.	6.7	.	-0.9
Cc1cc(NC(=O)c2ccc3c(c2)C(=O)N(C2CCCCC2)C3=O)no1	55.5*	-0.4	-5.2	-0.8	0.5
COc1ccc2[nH]c3c(c2c1)CCN1C(=O)N([C@@H](C)C(=O)NCc2ccccc2)C(=O)[C@]31C	10.4	-18.3	1.4	-2.7	36.0*
CCC(=O)N1CCc2cc(S(=O)(=O)CCC(=O)Nc3ccc(C(C)=O)cc3)ccc21	2.4	0.8	7.2	1.9	-0.8
CCOc1ccccc1NS(=O)(=O)c1cn(C)c(=O)n(C)c1=O	14.5	-6.6	-24.6	-5.0	0.2
COc1ccc(/C(N)=N/OC(=O)c2cccs2)cc1OC	2.1	70.6*	5.3	41.5*	0.4
FC(F)(F)c1cccc(CN2CCN(c3ncccn3)CC2)c1	.	?	.	48.0*	.
